Only some compounds are listed: those with a hit (about 4% of all), similar ones and a draw of the others.
PAX8 inh HTS: inhibitors of PAX8-driven TPO luciferase reporter, primary screen, RMG-I cells, single concentration | SteadyGlo, 24 h | hit rate 1.2% among 360,000 | inhibition, % at 12.6 µM | AID 652154, 2013;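 active = mean replicate inhibition at least 60% with every replicate also reaching 60%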;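 also: luciferase light reporting Pax8 driven TPO promoter activity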
esBAF inh: Bmi1 luciferase reporter increase in mESCs, primary screen, esBAF inhibitor project, mouse ES cells, Bmi1 luciferase knock-in, single point | reporter increase, % at 12.5 µM | 24 h; 100% = twice the neutral-well signal | hit rate 2% among 350,000; in the data active = activation above about 40%;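 also: a rise in the Bmi1 reporter signal indicates esBAF inhibition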
Wnt bcat act: Wnt/beta-catenin pathway activators, primary screen, cell-based, plate reader, single point; Wnt/beta-catenin reporter cell assay, activator; activation, % at 9.35 µM; hit rate 1.2% among 300,000; in the data active = activation above about 30%, passing the limit was not always enough
MITF act: activators of MITF-driven TRPM1 promoter reporter, primary screen, cell-based, SK-MEL-5, luciferase, single point; activation, % at 12.5 µM; AID 588334, 2011; hit rate 0.75% among 300,000; SK-MEL-5 TRPM1-promoter luciferase, 24 h; % of positive control, neutral wells = 0;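 active = mean activation of at least 80% with every replicate also reaching 80%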
TRPM1 prom inh: inhibitors of MITF-dependent TRPM1 promoter reporter, primary screen, cell-based, SK-MEL-5, single point, luciferase | SK-MEL-5 TRPM1 promoter luciferase, 24 h | inhibition, % at 12.5 µM | hit rate 0.83% among 330,000;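 active = mean inhibition across replicates of 60% or more, whatever share of single replicates reaches that level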
EWS-Fli block: EWS/Fli-driven NR0B1 reporter inhibitors, primary screen, A673 cells, NR0B1 luciferase, luminescence, MLPCN library; viability-normalised; inhibition, % at 12.6 µM; hit rate 0.67% among 350,000;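 active = mean inhibition of at least 50% after viability correction, with every replicate also passing that limit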;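 also: firefly luciferase signal divided by Alamar Blue viability fluorescence both relative to DMSO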
Numbers stand for hits; – = inactive; ? = inconclusive; · = no result given; ! = a repeat was not active.

SMILES	PAX8 inh HTS	esBAF inh	Wnt bcat act	MITF act	TRPM1 prom inh	EWS-Fli block
CCc1cc(C(=O)Nc2ccc(C)cc2Br)cs1	–	·	69.8	·	–	·
O=C(NCc1ccco1)Nc1c(Cl)cc(Cl)cc1Cl	–	·	–	·	·	–
S=C(Nc1ccccc1Cl)N1CCCC1	–	·	–	–	–	–
O=C(NCCN1CCCC1)[C@H]1N[C@H]2c3ccc(C4=CCCCC4)c(=O)n3C[C@H]2[C@@H]1CO	–	–	·	·	·	–
CNc1ccccc1-n1ccc(-c2ccccc2)n1	·	60	·	–	–	·
COc1ccc(-c2cc(C(=O)N3CCCCCC3)no2)cc1	–	–	–	–	–	–
Cc1ccc(NC(=O)c2cnccn2)c(Br)c1	–	51.8	–	–	–	–
Cc1occc1C(=O)NNC(=O)Nc1ccc(F)cc1F	–	·	–	–	–	·
Cc1ccccc1S(=O)(=O)N(C)C[C@H]1OCc2cn(nn2)CCCC(=O)N([C@@H](C)CO)C[C@H]1C	·	–	·	·	·	–
Cc1ccc(N/C=C/c2onc(C)c2[N+](=O)[O-])cc1	–	–	39.6	113.4	–	–
CCC(=O)N1[C@@H]2c3cccc(=O)n3C[C@@H]2[C@@H](CO)[C@@H]1C(=O)N1CCc2ccccc2C1	–	–	·	·	·	–
O=C(CN1CCOCC1)N[C@@H]1CC[C@H](CCNC(=O)C2CCCC2)O[C@@H]1CO	–	–	·	·	·	–
COc1cccc(OCC(O)CN2CCC(CN3C(=O)c4cccc5cccc(c45)C3=O)CC2)c1 (stereo not drawn)	–	·	–	–	–	–
COc1ccc(-c2nnc(SC(C)C(=O)Nc3ccc4c(c3)OCCO4)o2)cc1 (stereo not drawn)	·	46	·	?	–	·
C/C(=N\N(C)C)C1=C(O)c2ccccc2C1=O	–	·	–	–	–	·
CN(C)CCCNC(=O)/C(=C\c1ccc(-c2cccc([N+](=O)[O-])c2)o1)NC(=O)c1ccccc1	–	·	–	–	–	–
CC1(C)CC(=O)C=C(c2ccc(-c3ccccc3)cc2)C1=O	–	78	–	·	·	–
O=C(Nc1ccc(Cl)c(Cl)c1)N[C@H]1CC[C@@H](CCNC(=O)c2ccc(F)cc2)O[C@@H]1CO	–	–	·	·	·	–
O=C1/C(=C\c2ccccc2)CCc2c1[nH]c1ccccc21	–	–	39	–	–	·
O=C(Nc1ccc2c3c(cccc13)CC2)c1ccccc1	–	48	–	·	·	–
COc1ccccc1/C=C/C=N/NC(=O)c1ccccn1	–	·	–	97	–	–
CS(=O)(=O)Nc1ccc2c(c1)[C@H]1C[C@@H](CC(=O)NCc3ccc(Oc4ccccc4)cc3)O[C@H](CO)[C@H]1O2	–	–	·	·	·	–
Cc1ccc(-n2nc3cc(C)c(NC(=S)NC(=O)/C=C/c4ccco4)cc3n2)cc1	–	·	–	–	–	·
COc1cccc(S(=O)(=O)N(C)C[C@@H]2Oc3ncc(C#Cc4ccccc4)cc3C(=O)N([C@H](C)CO)C[C@@H]2C)c1	–	–	·	·	·	–
COc1ccc(S(=O)(=O)N(C)C[C@@H]2OCCCC[C@H](C)Oc3ccc(NC(=O)Nc4ccc(C(F)(F)F)cc4)cc3C(=O)N([C@H](C)CO)C[C@H]2C)cc1	79!	–	–	·	·	–
SMILES	PAX8 inh HTS	esBAF inh	Wnt bcat act	MITF act	TRPM1 prom inh	EWS-Fli block
Clc1cc2nc(-c3cccnc3Cl)[nH]c2cc1Cl	–	–	47.5	89.0	–	–
Cc1nn2c(-c3ccc(Cl)cc3)ccnc2c1-c1ccccc1	–	57	–	·	–	·
COc1cc(/C=C2\SC(=S)N(CCC(=O)NC3CCCC3)C2=O)cc(OC)c1OC	–	–	–	–	–	–
O=C(Nc1nccs1)c1c(O)c2c([nH]c1=O)CCCC2	–	?	50	–	–	–
CCOc1ccc2nc(NC(=O)NC3CCCCC3)sc2c1	–	34	–	–	–	–
O=[N+]([O-])c1cccc(N/N=C/c2ccc(N3CCOCC3)cc2)c1	–	66.1	–	126.7	–	–
C[C@@H]1CN([C@H](C)CO)C(=O)Cc2cc(NC(=O)Nc3ccc(C(F)(F)F)cc3)ccc2O[C@@H]1CN(C)C(=O)NC1CCCCC1	–	–	·	·	·	–
[O-][n+]1c2ccccc2c2n1CCN1CCOC21c1ccc(Cl)cc1 (stereo not drawn)	–	60	?	–	–	–
C[C@@H]1CCCCO[C@H](CN(C)Cc2ccc(C(F)(F)F)cc2)[C@@H](C)CN([C@H](C)CO)C(=O)c2cc(NC(=O)Nc3ccccc3)ccc2O1	–	–	·	·	·	–
CC(C)Oc1ccc(F)cc1-c1cc(C(=O)Nc2ccccc2)[nH]n1	–	–	–	·	·	–
Cc1ccc(C(=O)NC(NCc2ccccc2)C(Cl)(Cl)Cl)cc1 (stereo not drawn)	145.4	·	–	–	–	–

Screening data from PubChem BioAssay.
